Screening data as filed in PubChem.
Hits are enriched below; roughly 7.5% of the tested compounds scored in any of these assays.
ELG1 genotox – genotoxicity induction in ELG1-luciferase HEK293T cells | HEK293T ELG1-luciferase reporter, luminescence, 16 h | Potency, µM (doses to about 46 µM), inactives show top-dose activity change, positive = activation, most hits filed as activators | hit rate 1.3% among 330,000 | AID 504466; also: % of control where 0% means no effect; nearly all actives have a fitted effect of over 60% in size
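Cells (2,000/well) expressing the ELG1-luciferase fusion are dosed by pin tool and kept 16 hr at 37 °C, 5% CO2. Signal comes from ONE-Glo luciferase reagent after 30 min at room temperature.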
NPC1 prom act – activators of NPC1 promoter. Potency, µM (doses to about 9.22 µM), inactives show at the highest dose activation, actives largely listed as activators. Huh7 NPC1 promoter luciferase reporter, 24 h. hit rate 2.4% among 320,000. AID 485313; also: % of control where 0% means no effect; nearly all actives have a fitted effect of over 60% in size
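Stably transfected Huh7 (NPC1 promoter→luciferase), 1500 cells/well in Opti-MEM + 10% FBS, 2 h settle, then compound 24 h at 37 °C. Luminescence after 10 min with Amplite reagent.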
Rab9 promoter act – activators of Rab9 promoter; Huh7 Rab9 promoter-luciferase reporter, luminescence, 24 h; Potency, µM (titrated, usually from 9.22 µM), inactives show top-dose activation, negative = inhibition, actives largely listed as activators; hit rate 2.8% among 320,000; also: % of control where 0% means no effect; nearly all actives have a fitted effect of over 60% in size
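Luciferase signal after 10 min detection reagent at ambient indicates Rab9 promoter upregulation; stably transfected Huh7 cells were treated 24 h with compound in DMSO at 37 °C, 5% CO2.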
FLuc modulator – firefly luciferase modulation, counter-screen for miR-21 project; P08659; purified FLuc, Km substrates, luminescence inhibition; Potency, µM (top dose mostly 57.5 µM), for inactives: at the highest dose activity change, negative = inhibition, actives largely listed as inhibitors; hit rate 6.9% among 360,000;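 also: plate controls were vehicle for no effect and reference inhibitor for full effect; nearly all actives have a fitted effect of over 55% in size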
Target sequence (P08659 whole entry, looked up): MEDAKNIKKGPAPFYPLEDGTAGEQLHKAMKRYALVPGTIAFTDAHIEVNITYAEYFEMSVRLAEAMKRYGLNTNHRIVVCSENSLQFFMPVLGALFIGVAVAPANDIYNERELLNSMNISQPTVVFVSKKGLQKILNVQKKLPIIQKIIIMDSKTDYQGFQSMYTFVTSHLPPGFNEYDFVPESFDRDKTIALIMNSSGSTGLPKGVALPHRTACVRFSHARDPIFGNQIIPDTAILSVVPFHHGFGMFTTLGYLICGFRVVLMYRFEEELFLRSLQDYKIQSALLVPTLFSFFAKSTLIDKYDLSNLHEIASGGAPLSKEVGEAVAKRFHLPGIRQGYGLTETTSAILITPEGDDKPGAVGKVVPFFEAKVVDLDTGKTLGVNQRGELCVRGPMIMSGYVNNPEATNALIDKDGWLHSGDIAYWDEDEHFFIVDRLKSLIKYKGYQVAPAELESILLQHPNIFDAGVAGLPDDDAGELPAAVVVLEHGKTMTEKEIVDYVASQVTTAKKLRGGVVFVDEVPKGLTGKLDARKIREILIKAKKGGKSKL
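Purified P. pyralis luciferase (10nM final) with 10uM D-luciferin and 10uM ATP (Km levels) in 50mM Tris acetate pH 7.5, 10mM Mg acetate, 0.01% Tween-20, 0.05% BSA; qHTS 6-point titration, ~60 µM downward; luminescence read.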
SMN2 splice up – increases expression of the SMN2 splice variant. AID 1458. hit rate 2.8% among 210,000. HEK293 SMN2-luciferase splicing reporter, luminescence, 30-36 h. Potency, µM (top dose mostly 46.1 µM), for the others: at the top dose activity change, positive = activation, usual class: activators; also: % of control where 0% means no effect; nearly all actives have a fitted effect of over 55% in size
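HEK293 cells carry an SMN2 […]–luciferase reporter in which exon 7 inclusion puts luciferase in frame. Cells were plated 10-12 h before compound addition, then incubated 30-36 h at 37C. ONE-Glo luminescence was read; sodium butyrate at 4.5 mM final served as control.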
Starred values were filed as active, the others as inactive; ? = inconclusive; nt = no result given; [ ] = dose if it differs, or a comment. Calls follow the shape of the dose curve; as a rule, active = well fitted curve in the direction sought with a large enough effect; inconclusive = small, poorly fitted or top-dose-only effect, or another doubt; inactive = no such curve, though single readings can be large; an effect the other way counts as inactive or inconclusive. Potency is read from the fitted curve at half-maximal effect.

SMILES | ELG1 genotox | NPC1 prom act | Rab9 promoter act | FLuc modulator | SMN2 splice up
COc1ccc(S(=O)(=O)n2nc(OCc3cccs3)cc2N)cc1 | -6.5% | 0.6% | -2.5% | -0.4% | nt
CN(C1CCCCC1)S(=O)(=O)c1ccc2c(c1)c(=O)c(C(=O)NCCc1ccccc1)cn2C | nt | nt | nt | 5.4% | 0.5%
CCOc1ccc2nc(NC(=O)NC3CCCCC3)sc2c1 | ? | ? | ? | ? | 19.1%
CCOc1ccc(-c2cc(C(=O)NCCc3ccc(C)cc3)c3ccccc3n2)cc1 | nt | nt | nt | 1.35µM* | nt
O=C(Nc1ccc(NC(=O)c2ccco2)nc1)c1ccccn1 | ? | 0.447µM* | 0.708µM* | 6.01µM* | 14.1µM*
COc1ccc(OC)c(C(=O)N2CCC(n3nccc3NC(=O)CC(C)C)CC2)c1 | -5.5% | -0.7% | -3.7% | -3.6% | nt
COc1ccc(CCn2c(O)cc3nn(-c4nc5ccccc5s4)c(=O)c-3c2C)cc1 | 13.7% | 2.82µM* | ? | 9.53µM* | nt
CC1CCCCC1Nc1nc2ccc(Cl)cc2n2cnnc12 (configuration not stated) | 2.9% | -3.0% | 0.3% | -15.0% | nt
CCCc1ccc(-c2ccc(F)c(N)c2)nc1 | ? | 0.501µM* | 0.398µM* | 0.301µM* | 0.708µM*
O=C1C(C2=C(O)c3ccccc3C2=O)=Nc2ccccc21 | -2.9% | -18.6% | -28.1% | 1.9µM* | -11.3%
COc1ccc(NC(=O)C/C(C)=N/NC(=O)c2ccco2)c([N+](=O)[O-])c1 | -15.0% | 0.2% | -2.2% | -2.8% | nt
CC(C)(C)c1ccc(-c2cnco2)cc1 | 2.9% | 2.0% | 1.4% | 16.9µM* | nt
COc1ccc(CNC(=O)CC23CC4CC(CC(C4)C2)C3)cc1 | 1.9% | -1.6% | 0.4% | -14.2% | nt
Cc1nc(NCc2ccco2)c2c(C)c(C)sc2n1 | -26.9% | -16.8% | -15.9% | 0.5% | 3.16µM*
Cc1c(NC(=O)c2cccc(-c3cc4ccccc4oc3=O)c2)cccc1-c1nc2ncccc2o1 | -6.2% | 15.9% | 14.4% | ? | -12.3%
O=C(CSc1nc2ccccc2o1)c1ccc2c(c1)OCCO2 | ? | 28.0% | ? | 8.49µM* | -1.1%
Cc1cc(/C=c2/sc3nc4ccccc4n3c2=O)c(C)n1-c1ccccn1 | -2.8% | -32.5% | -28.0% | 0.135µM* | -84.4%
COc1ccc(C(=O)N2CCN(S(=O)(=O)c3ccc(Br)cc3)CC2)cc1 | 1.6% | -1.8% | 0.7% | 4.1% | nt
Cc1ccccc1Nc1nc(N)c2ccccc2n1 | ? | 0.708µM* | 0.501µM* | 1.69µM* | 3.55µM*
COc1ccc(S(=O)(=O)N2CCC(C(=O)Nc3nccs3)CC2)cc1 | ? | 2.82µM* | ? | 12µM* | nt
COc1ccc(/C=N/Nc2nccnc2Cl)c(OC)c1 | ? | 16.4% | ? | 10.7µM* | 27.1%
Cc1ccc(NC(=O)CCc2c(C)nn(-c3ccc(N4CCCCC4)nn3)c2C)cc1F | ? | 2µM* | 3.98µM* | 3.38µM* | nt
CCCc1cc(=O)[nH]c(SCC(=O)N(CC)c2c(N)n(Cc3ccccc3)c(=O)[nH]c2=O)n1 | -2.1% | -3.2% | -3.8% | 5.8% | nt
COc1ccc(C(=O)NNC2=NS(=O)(=O)c3ccccc32)cc1OC | -5.0% | 1.5% | -2.3% | 15.1µM* | nt
CCN(CC)S(=O)(=O)c1ccc(N2CCc3ccccc3C2)nc1 | -2.8% | 25.6% | 29.1% | ? | nt
SMILES | ELG1 genotox | NPC1 prom act | Rab9 promoter act | FLuc modulator | SMN2 splice up
CN1CCN(S(=O)(=O)c2ccc(N3CCc4ccccc4C3)nc2)CC1 | -7.3% | 3.4% | 4.9% | 3.7% | -50.0%
CC(=O)c1ccc(NC(=O)c2cc(-c3ccc(C)s3)nc3ccccc23)cc1 | nt | nt | nt | -32.6% | -2.4%
CCSc1cc(C)nc2c(-c3ccccc3)cnn12 | 9.2µM* | -5.7% | -4.4% | 3.01µM* | nt
COc1ccc(/C=C2\SC(c3ccc(C)cc3)=NC2=O)cc1OC | 14.3% | 1.1% | -2.7% | ? | 3.0%
COc1cccc(/C=C(\C)C(=O)c2c(C)cc(C)[nH]c2=O)c1OC | -2.2% | 0.3% | -1.6%[1.84 µM] | -0.5% | nt
COc1ccc(-c2cc(C(=O)N3CCN(c4ccccc4)CC3)c3ccccc3n2)cc1OC | -15.4% | -3.3% | -2.4% | 15.1µM* | 24.7%
Cn1c2ccccc2c2cc([N+](=O)[O-])ccc21 | -0.4% | -3.5% | 0.0% | -13.1% | nt
CCOC(=O)C1CCCN(Cc2nc(CC3CC3)no2)C1 (configuration not stated) | 0.9% | -1.7% | 1.5% | 1.5% | nt
O=C(c1cnn(-c2ccccc2)c1)c1cc(F)ccc1O | ? | ? | ? | 13.5µM* | nt
COc1ccc(NC(=O)Nc2nnc(C(C)C)s2)cc1 | ? | 3.55µM* | ? | 21.3µM* | 26.2%
O=C(NCCc1c[nH]c2ccccc12)c1cnc2n(c1=O)CCS2 | 13.0% | ? | 4.47µM* | ? | ?
c1ccc(Nc2nc(-c3ccncc3)cs2)cc1 | 15.2% | -0.2% | 4.3% | ? | ?
S=C(Nc1ccc(Cl)cc1)N1CCN(Cc2ccccc2)CC1 | -3.3% | -2.8% | 2.4% | 19µM* | -10.2%
O=C(Nc1ccc2c(c1)OCO2)c1ccc(CO)cc1 | ? | 3.16µM* | 2.82µM* | 9.53µM* | nt
COc1ccc2oc(-c3cccc(NC(=O)c4ccc(C#N)cc4F)c3)nc2c1 | nt | nt | nt | -3.1% | -5.9%
Cc1ccc(C(=O)Nc2ncn[nH]2)cc1 | 9.0% | -2.9% | 10.7% | ? | nt
CCOCCCN1CC(=O)N2[C@@H](Cc3c([nH]c4ccccc34)C2(C)C)C1=O | -3.5% | -0.3% | -1.1%[1.84 µM] | 1.3% | nt
COc1ccc(C(=O)Nc2ccccc2C(=O)Nc2cccnc2)cc1 | ? | 29.5% | 25.7% | 4.26µM* | nt
CC(C)(Oc1ccc(Cl)cc1)C(=O)NCc1ccc(S(N)(=O)=O)cc1 | -1.1% | -1.2% | -4.2% | -2.4% | -6.8%
COc1cc(-c2ccc3oc(-c4cccc(C)c4)c(C#CC4(O)CCCCC4)c3c2)cc(OC)c1OC | -6.2% | nt | nt | nt | nt
O=C(Nc1ccccc1O)c1cc(S(=O)(=O)N2CCCC2)ccc1Cl | nt | nt | nt | -7.6% | -31.9%
Cc1ccc2cc(/C=N/NC(=O)CN3CCCCC3)c(Cl)nc2c1 | 5.5% | -2.7% | 6.3% | -16.3% | -11.4%
COc1cccc(CNC(=O)CCC2CCCN(C(=O)Cc3ccccc3F)C2)c1 (configuration not stated) | 0.1% | 5.4% | -2.3% | -14.2% | -15.2%
COc1ccc(Cn2c(SCc3ccc(C(=O)NCc4ccc(C)cc4)cc3)nc3cccnc32)cc1 | nt | nt | nt | ? | -17.4%
COc1cc(C)ccc1OCc1cc(C(=O)NCCN2CCOCC2)no1 | ? | 2.24µM* | 3.98µM* | 10.7µM* | nt
